From the supplement of paper PMC6763611

Test system: Plasmodium falciparum NF54
Assay: growth inhibition relative to untreated control; higher = more inhibition
Settings: 72 h
Summary of the method: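 P. falciparum NF54 ring stages (1% hematocrit, 1% parasitemia, 100 μL/well in 96-well half-area dark plates) were exposed for 72 h at 37 °C to single 5 μM or 1 μM doses of Pathogen Box compounds. The medium was minimal RPMI or minimal RPMI plus chorismate end-products (2.2 μM folate, 7.3 μM pABA, 7.3 μM pHBA, 111 μM tyrosine, 90 μM phenylalanine, tryptophan). Growth inhibition was read by SYBR Green, normalised to untreated controls, with uninfected erythrocytes as background.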

[1] = 1 µM, MM + chorismate end-products (CM screening medium)
[2] = 5 µM, MM + chorismate end-products (CM screening medium)

COc1ccc(CCN2CCC(NCc3cccc(N(C)C)c3)CC2)cc1
growth inhibition [1]: 88.1% | growth inhibition (1 µM, minimal medium (MM)): > 100% | growth inhibition [2]: > 100% | growth inhibition (5 µM, minimal medium (MM)): 94.6%

Cc1nc(-c2cccc(NCc3ccccc3)c2)[nH]c1C
growth inhibition [1]: 63.5% | growth inhibition (1 µM, minimal medium (MM)): 35.9% | growth inhibition [2]: 93.4% | growth inhibition (5 µM, minimal medium (MM)): 94.7%

O=C([C@@H](c1ccc(Cl)cc1)c1cccnc1)N1CCN(c2ccc(C(F)(F)F)cc2)CC1
growth inhibition [1]: < 0% | growth inhibition (1 µM, minimal medium (MM)): < 0% | growth inhibition [2]: < 0% | growth inhibition (5 µM, minimal medium (MM)): 7.9%

Cc1cc(NCCc2ccccc2)nc(NC(=N)Nc2ccc(Cl)cc2)n1
growth inhibition [1]: 97.8% | growth inhibition (1 µM, minimal medium (MM)): 97.7% | growth inhibition [2]: 86.2% | growth inhibition (5 µM, minimal medium (MM)): 93.7%

O=C(Nc1c(O)cccc1-c1nc2c(C(=O)O)cccc2o1)c1cc(-c2ccccc2)on1
growth inhibition [1]: > 100% | growth inhibition (1 µM, minimal medium (MM)): < 0% | growth inhibition [2]: < 0% | growth inhibition (5 µM, minimal medium (MM)): < 0%

Nc1ncnc2c1ncn2[C@@H]1O[C@H](COS(=O)(=O)NC(=O)c2ccccc2O)[C@@H](O)[C@H]1O
growth inhibition [1]: 32.6% | growth inhibition (1 µM, minimal medium (MM)): < 0% | growth inhibition [2]: < 0% | growth inhibition (5 µM, minimal medium (MM)): < 0%

Cn1ncc2c(N3CCOCC3)nc(NCCc3c[nH]c4ccccc34)nc21
growth inhibition [1]: 18.9% | growth inhibition (1 µM, minimal medium (MM)): 31.1% | growth inhibition [2]: 10.8% | growth inhibition (5 µM, minimal medium (MM)): < 0%

CCOc1ccc2cc(-c3nn(CC4CCN(C)CC4)c4ncnc(N)c34)ccc2c1
growth inhibition [1]: 39.8% | growth inhibition (1 µM, minimal medium (MM)): 15.5% | growth inhibition [2]: 51.2% | growth inhibition (5 µM, minimal medium (MM)): 16.8%

CNC(=O)CNc1nc(-c2ccccn2)nc2scc(-c3ccccc3)c12
growth inhibition [1]: 8.9% | growth inhibition (1 µM, minimal medium (MM)): 9.62% | growth inhibition [2]: 61.2% | growth inhibition (5 µM, minimal medium (MM)): 37.3%

CCC(Sc1nc2ccccc2o1)C(=O)Nc1nnc(C)s1 (stereo not given)
growth inhibition [1]: 13.2% | growth inhibition (1 µM, minimal medium (MM)): 0.545% | growth inhibition [2]: < 0% | growth inhibition (5 µM, minimal medium (MM)): 0.009%

O=C(Nc1nnc(-c2ccc(Cl)s2)o1)c1ccc(Cl)s1
growth inhibition [1]: 34.8% | growth inhibition (1 µM, minimal medium (MM)): 22.8% | growth inhibition [2]: < 0% | growth inhibition (5 µM, minimal medium (MM)): < 0%

O=C(NC1CC1)c1ccc(CSCc2ccccc2Cl)o1
growth inhibition [1]: 59.9% | growth inhibition (1 µM, minimal medium (MM)): > 100% | growth inhibition [2]: > 100% | growth inhibition (5 µM, minimal medium (MM)): 90.8%

O=S(=O)(c1ccc(Cl)cc1)N1CCN(C(=S)NCc2ccco2)CC1
growth inhibition [1]: 97.7% | growth inhibition (1 µM, minimal medium (MM)): 93.6% | growth inhibition [2]: 94.3% | growth inhibition (5 µM, minimal medium (MM)): 92.6%

CCCc1ccc(S(=O)(=O)Nc2ccc(CN3CCN(CC4CC4)CC3)cc2)cc1
growth inhibition [1]: 7.84% | growth inhibition (1 µM, minimal medium (MM)): 4.1% | growth inhibition [2]: 66.4% | growth inhibition (5 µM, minimal medium (MM)): 86.7%

COc1cccc(CC(=O)N2CCC(n3c(C)nc4ccc(F)cc43)CC2)c1
growth inhibition [1]: > 100% | growth inhibition (1 µM, minimal medium (MM)): > 100% | growth inhibition [2]: > 100% | growth inhibition (5 µM, minimal medium (MM)): 95.6%

O=C(C1CCN(c2cc(-n3cccc3)ncn2)CC1)N1CCc2ccccc2C1
growth inhibition [1]: 11.5% | growth inhibition (1 µM, minimal medium (MM)): 5.57% | growth inhibition [2]: 4.91% | growth inhibition (5 µM, minimal medium (MM)): 3.34%

Cc1[nH]c2ccccc2c1C(c1cccs1)N1CCN(C)CC1 (stereo not given)
growth inhibition [1]: 11.9% | growth inhibition (1 µM, minimal medium (MM)): 21.1% | growth inhibition [2]: 9.09% | growth inhibition (5 µM, minimal medium (MM)): 19.7%

COc1cc(C2=NCCN2)ccc1-c1cn(-c2cccc(C3=NCCN3)c2)nn1
growth inhibition [1]: 68.5% | growth inhibition (1 µM, minimal medium (MM)): 86.7% | growth inhibition [2]: > 100% | growth inhibition (5 µM, minimal medium (MM)): 88.7%

Cc1cc2nc(NC(=O)C(C)(C)C)nc(Cl)c2n1Cc1ccc(Cl)cc1
growth inhibition [1]: 35.7% | growth inhibition (1 µM, minimal medium (MM)): 28.8% | growth inhibition [2]: < 0% | growth inhibition (5 µM, minimal medium (MM)): < 0%

O=C(Nc1ccc(N2CCNCC2)nc1)c1oc(-c2ccccc2)nc1C(F)(F)F
growth inhibition [1]: 91.7% | growth inhibition (1 µM, minimal medium (MM)): > 100% | growth inhibition [2]: 96.6% | growth inhibition (5 µM, minimal medium (MM)): 89.9%

c1cc(C2=NCCN2)cc(-c2cc(-c3ccc(C4=NCCN4)cc3)no2)c1
growth inhibition [1]: 81.6% | growth inhibition (1 µM, minimal medium (MM)): 81.6% | growth inhibition [2]: 97.8% | growth inhibition (5 µM, minimal medium (MM)): 89.7%

Nc1ncnc2c1c(-c1cnc3ccccc3c1)nn2CC1CCNCC1
growth inhibition [1]: 22.7% | growth inhibition (1 µM, minimal medium (MM)): 5.9% | growth inhibition [2]: < 0% | growth inhibition (5 µM, minimal medium (MM)): 16.8%

O=C(Nc1ccc(C(F)(F)F)c(C(F)(F)F)c1)c1cc(Cl)ccc1O
growth inhibition [1]: 93.1% | growth inhibition (1 µM, minimal medium (MM)): 95% | growth inhibition [2]: > 100% | growth inhibition (5 µM, minimal medium (MM)): 92.5%

COc1ccc(-c2onc(C(F)(F)F)c2-c2ccc(Cl)cc2)c(O)c1
growth inhibition [1]: 94% | growth inhibition (1 µM, minimal medium (MM)): 94.8% | growth inhibition [2]: 98.9% | growth inhibition (5 µM, minimal medium (MM)): 97.5%

CS(=O)(=O)N1CCC(CCn2nc(Cc3cccc4ccccc34)c3c(N)ncnc32)CC1
growth inhibition [1]: < 0% | growth inhibition (1 µM, minimal medium (MM)): 24.3% | growth inhibition [2]: 41.3% | growth inhibition (5 µM, minimal medium (MM)): < 0%

Nc1ncc(-c2ccc(C(F)(F)F)nc2)cc1-c1ccc(C(F)(F)F)nc1
growth inhibition [1]: 66.1% | growth inhibition (1 µM, minimal medium (MM)): 56.4% | growth inhibition [2]: 54.4% | growth inhibition (5 µM, minimal medium (MM)): 53.9%

CC(Oc1cccc(Cl)c1)C(=O)Nc1ccc2oc(-c3ccncc3)nc2c1 (stereo not given)
growth inhibition [1]: < 0% | growth inhibition (1 µM, minimal medium (MM)): 2.28% | growth inhibition [2]: < 0% | growth inhibition (5 µM, minimal medium (MM)): 3.02%

COc1ccc(C2(C(=O)Nc3ccc(Br)cc3)CCCC2)cc1
growth inhibition [1]: 15.3% | growth inhibition (1 µM, minimal medium (MM)): 2.06% | growth inhibition [2]: < 0% | growth inhibition (5 µM, minimal medium (MM)): 2.98%

O=C1COCc2ccc(Br)cc2N1Cc1ccc(C(F)(F)F)cc1
growth inhibition [1]: 56% | growth inhibition (1 µM, minimal medium (MM)): 96.7% | growth inhibition [2]: > 100% | growth inhibition (5 µM, minimal medium (MM)): 85.1%

COc1ccc(-c2cncc3ccc(C(=O)NCCCn4ccnc4)nc23)cc1
growth inhibition [1]: 22.9% | growth inhibition (1 µM, minimal medium (MM)): 72% | growth inhibition [2]: 84.4% | growth inhibition (5 µM, minimal medium (MM)): 92.4%

CC[C@@H](CO)NCCN[C@@H](CC)CO
growth inhibition [1]: 12.3% | growth inhibition (1 µM, minimal medium (MM)): 28.8% | growth inhibition [2]: 0.997% | growth inhibition (5 µM, minimal medium (MM)): 3.8%

COc1ccc(Oc2ccc([C@@H](C)N(C)c3ncc4c(N)nc(N)nc4n3)cc2)cc1
growth inhibition [1]: 13.7% | growth inhibition (1 µM, minimal medium (MM)): < 0% | growth inhibition [2]: > 100% | growth inhibition (5 µM, minimal medium (MM)): 89.1%

COc1cc(CN2CCC3(C=Cc4ccccc43)CC2)cc2c1OCO2
growth inhibition [1]: > 100% | growth inhibition (1 µM, minimal medium (MM)): < 0% | growth inhibition [2]: < 0% | growth inhibition (5 µM, minimal medium (MM)): 8.3%

COc1cccc2c(C)nc(N=C(N)N)nc12
growth inhibition [1]: 70.2% | growth inhibition (1 µM, minimal medium (MM)): 71.3% | growth inhibition [2]: 92.4% | growth inhibition (5 µM, minimal medium (MM)): 89.2%

O=C(OCc1ccccc1)N1CCC(c2cc(-c3ccncc3)c(-c3ccc(F)cc3)[nH]2)CC1
growth inhibition [1]: 62.4% | growth inhibition (1 µM, minimal medium (MM)): 62.7% | growth inhibition [2]: 98.3% | growth inhibition (5 µM, minimal medium (MM)): 64.2%

COc1cccc(-c2cc3c(Nc4cccnc4)nccc3[nH]2)c1
growth inhibition [1]: 91% | growth inhibition (1 µM, minimal medium (MM)): 18.4% | growth inhibition [2]: 94.2% | growth inhibition (5 µM, minimal medium (MM)): 94.8%

CC(C)n1nc(-c2cc3c(Cl)cccc3[nH]2)c2c(N)ncnc21
growth inhibition [1]: 50.4% | growth inhibition (1 µM, minimal medium (MM)): 16% | growth inhibition [2]: 57.9% | growth inhibition (5 µM, minimal medium (MM)): 15.9%

FC(F)(F)c1cccc(-c2nc3c(NCc4ccncc4)nccc3[nH]2)c1
growth inhibition [1]: 99.9% | growth inhibition (1 µM, minimal medium (MM)): > 100% | growth inhibition [2]: 95.4% | growth inhibition (5 µM, minimal medium (MM)): 96%

CN1CCCN(C(c2ccccc2)c2ccc(Cl)cc2)CC1 (stereo not given)
growth inhibition [1]: < 0% | growth inhibition (1 µM, minimal medium (MM)): < 0% | growth inhibition [2]: 33.8% | growth inhibition (5 µM, minimal medium (MM)): 17.6%

Cc1cc(C)n2nc(C(=O)Nc3cc(C(F)(F)F)ccc3N3CCOCC3)nc2n1
growth inhibition [1]: 82.6% | growth inhibition (1 µM, minimal medium (MM)): 77.1% | growth inhibition [2]: 75.9% | growth inhibition (5 µM, minimal medium (MM)): 68.5%

COc1ccc(CN2CCOc3ccc(C(C)(O)CN(C)C)cc3C2)cc1C (stereo not given)
growth inhibition [1]: 78.6% | growth inhibition (1 µM, minimal medium (MM)): 75% | growth inhibition [2]: 66.7% | growth inhibition (5 µM, minimal medium (MM)): 21.7%

O=[N+]([O-])c1cn2c(n1)OC[C@@H](OCc1ccc(OC(F)(F)F)cc1)C2
growth inhibition [1]: 36.9% | growth inhibition (1 µM, minimal medium (MM)): 2.72% | growth inhibition [2]: < 0% | growth inhibition (5 µM, minimal medium (MM)): < 0%

CN1CCC(c2cc(-c3ccncc3)c(-c3ccc(F)cc3)[nH]2)CC1
growth inhibition [1]: 72.9% | growth inhibition (1 µM, minimal medium (MM)): 72.7% | growth inhibition [2]: 92.6% | growth inhibition (5 µM, minimal medium (MM)): 92.2%

N#Cc1nc(-c2ccccc2)oc1S(=O)(=O)c1ccc(Cl)cc1
growth inhibition [1]: 43.4% | growth inhibition (1 µM, minimal medium (MM)): 49.5% | growth inhibition [2]: 97.9% | growth inhibition (5 µM, minimal medium (MM)): 55%

Cc1nc(-c2ccccn2)nc(N(C)CCc2ccccc2)c1Cl
growth inhibition [1]: 31.5% | growth inhibition (1 µM, minimal medium (MM)): 23.4% | growth inhibition [2]: 82.9% | growth inhibition (5 µM, minimal medium (MM)): 83.8%

CC1(C)Cc2c(c(N3CCOCC3)nc3snc(Br)c23)CO1
growth inhibition [1]: 79.2% | growth inhibition (1 µM, minimal medium (MM)): 74.4% | growth inhibition [2]: 53.9% | growth inhibition (5 µM, minimal medium (MM)): 19.1%

Clc1ccc(CN2CCN(C3=NCCN3)CC2)cc1Cl
growth inhibition [1]: < 0% | growth inhibition (1 µM, minimal medium (MM)): < 0% | growth inhibition [2]: 48.8% | growth inhibition (5 µM, minimal medium (MM)): 10%

CCn1cnc2c(Nc3cc(F)cc(F)c3)nc(C#N)nc21
growth inhibition [1]: 36.4% | growth inhibition (1 µM, minimal medium (MM)): < 0% | growth inhibition [2]: 40.3% | growth inhibition (5 µM, minimal medium (MM)): < 0%

CNC(=O)C1Cc2c([nH]c3cc(Cl)ccc23)C2(CCN(CCc3ccccc3)CC2)N1 (stereo not given)
growth inhibition [1]: 87% | growth inhibition (1 µM, minimal medium (MM)): > 100% | growth inhibition [2]: 92.8% | growth inhibition (5 µM, minimal medium (MM)): 94.4%

CN1CCN(S(=O)(=O)c2ccc(-c3ccc4c(Nc5ncc(Cl)cn5)ccnc4c3)cc2)CC1
growth inhibition [1]: 96.5% | growth inhibition (1 µM, minimal medium (MM)): 96.3% | growth inhibition [2]: 99% | growth inhibition (5 µM, minimal medium (MM)): 88.6%
